The panel holds about 79,000 compounds, 15% with a hit somewhere; the sample as a whole holds those more often. Unmarked numbers belong to inactive results. Calls of active or inactive are those of the source. No stated cut-off is given here; in the data, active means growth inhibition above about 70%; inactive means the rest.
Test: NCI Yeast Anticancer Drug Screen. Data for the mec2-1 strain (AID 157)
Conditions: S. cerevisiae mec2-1 strain, at 5.0 µM (retest, dose inferred, filed as 0.5), stronger effect = higher value
Method in brief: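 mec2-1 yeast strain, carrying an alteration in DNA damage repair or cell cycle control, was exposed to compounds; growth inhibition was measured relative to vehicle-treated controls.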

**Q.** For `O=C1C(N=Nc2ccccc2)=C(O)C2C3C=CC(C3)C12` (stereo not drawn), which growth inhibition is on record?
**A.** The growth inhibition was 0%.

**Q.** Which growth inhibition does the source give for `CC1CCCC(C(O)(C(=O)O)C2CCCC(C)C2)C1` (stereo not drawn) here?
**A.** The growth inhibition was 29%.

**Q.** Which growth inhibition does the source give for `Cc1c(Cl)ccc2c1NC(=O)C2(O)CC(=O)c1ccc(Cl)cc1` (stereo not drawn) here?
**A.** The growth inhibition was 14%.

**Q.** With `Cc1cc2c(=O)[nH]c(N)nc2nc1C` as the compound, how does the growth inhibition read?
**A.** Its growth inhibition is 1%.

**Q.** Which growth inhibition does the source give for `C=C1C(=O)O[C@@H]2C[C@@]3(C)CCC[C@H](C)C3=C[C@H]12` here?
**A.** The growth inhibition was 23%.

**Q.** Which growth inhibition does the source give for `CCC(=NCCCCCCN=C(CC)c1cc(C)cc([N+](=O)[O-])c1O)c1cc(C)cc([N+](=O)[O-])c1O.[Fe]` here?
**A.** Its growth inhibition is -10%.

**Q.** With `CCCCN(CCCC)CC(O)c1cc(-c2ccc(Cl)cc2)nc2c(Cl)cccc12` (stereo not drawn) as the compound, how does the growth inhibition read?
**A.** The growth inhibition was -2%.

**Q.** Which growth inhibition does the source give for `COc1ccc2c(c1)CC/C(=C\c1ccc(OCCN(C)C)cc1)C2=O` here?
**A.** Its growth inhibition is 2%.

**Q.** With `CCOC(=O)c1cc2c(nc1NCc1ccc(OC)c(OC)c1)/C(=C/c1ccccc1)CCCC2` as the compound, how does the growth inhibition read?
**A.** Its growth inhibition is 17%.

**Q.** For `CSCS(=O)C[C@H](CO)NC(=O)/C=C/c1c(C)[nH]c(=O)[nH]c1=O` (stereo partly drawn), which growth inhibition is on record?
**A.** Its growth inhibition is 26%.

**Q.** Which growth inhibition does the source give for `CCOC(=O)c1c(N)sc2c1CCCCC2` here?
**A.** The growth inhibition was -51%.

**Q.** Which growth inhibition does the source give for `Cc1cc(N)c(C)c2c1[nH]c1ccc(Br)cc12` here?
**A.** The growth inhibition was -3%.

**Q.** Which growth inhibition does the source give for `N=C(N)Sc1ccc([N+](=O)[O-])cc1Cl` here?
**A.** The growth inhibition was 35%.

**Q.** Which growth inhibition does the source give for `COc1c(OC)c(C2(O)C(=O)N(C)c3ccccc32)c(OC)c(OC)c1C1(O)C(=O)N(C)c2ccccc21` (stereo not drawn) here?
**A.** The growth inhibition was -2%.

**Q.** For `Fc1cccc(NC(=S)SCc2ccc(Cl)cc2)c1`, which growth inhibition is on record?
**A.** The growth inhibition was 15%.

**Q.** For `Cc1ccc(/C=N/NS(=O)(=O)c2ccccc2)c(C)c1`, which growth inhibition is on record?
**A.** The growth inhibition was -10%.

**Q.** Which growth inhibition does the source give for `CCCCCCCCCCCCNC(=O)C[n+]1cccc(C(=O)N(C)C)c1` here?
**A.** Its growth inhibition is -24%.

**Q.** For `CN(C)C(=S)/N=c1\ss/c(=N\S(=O)(=O)c2ccccc2)n1-c1ccccc1`, which growth inhibition is on record?
**A.** Its growth inhibition is -5%.

**Q.** Which growth inhibition does the source give for `O=C(NCCCl)Nc1c2ccccc2nc2ccccc12` here?
**A.** The growth inhibition was 8%.

**Q.** Which growth inhibition does the source give for `COc1ccccc1NC(=O)/C(=C/c1ccccc1)C(C)=O` here?
**A.** The growth inhibition was -2%.

**Q.** Which growth inhibition does the source give for `Oc1[nH]c2ccccc2c1N=NC(=S)NCc1ccccn1` here?
**A.** The growth inhibition was 2%.

**Q.** With `c1cc2c(cc1CCCCCCCCCCc1ccc3c(c1)CCC3)CCC2` as the compound, how does the growth inhibition read?
**A.** The growth inhibition was -13%.

**Q.** For `C=Cc1ccccc1C1(O)C=CC(OC)(OC)C=C1`, which growth inhibition is on record?
**A.** Its growth inhibition is 11%.

**Q.** Which growth inhibition does the source give for `CN(C)CC1CCc2c(ccc3ccccc23)C1=O` (stereo not drawn) here?
**A.** The growth inhibition was -16%.

**Q.** Which growth inhibition does the source give for `CCCCC(C)(C)OC(=O)Nc1ccc(Br)cc1` here?
**A.** Its growth inhibition is -14%.

**Q.** With `O=C(Nc1ccc(F)c(Cl)c1)Oc1ccc(Br)cc1Br` as the compound, how does the growth inhibition read?
**A.** Its growth inhibition is 5%.

**Q.** Which growth inhibition does the source give for `CCO/C=C1\N=C(C(O)(c2ccc(Cl)cc2)c2ccc(Cl)cc2)OC1=O` here?
**A.** The growth inhibition was 1%.

**Q.** With `O=C1c2ccccc2C(O)(c2ccccc2)c2c(Cl)cccc21` (stereo not drawn) as the compound, how does the growth inhibition read?
**A.** Its growth inhibition is -6%.

**Q.** For `Nc1ccccc1-c1nc2c(ccc3ccccc32)[nH]1`, which growth inhibition is on record?
**A.** Its growth inhibition is -17%.

**Q.** With `CCCCCCCCCCCCCCNCCN` as the compound, how does the growth inhibition read?
**A.** Its growth inhibition is 46%.

**Q.** Which growth inhibition does the source give for `CC(C)CCCC(C)C1CCC2C3CC=C4OC(=O)CCC4(C)C3CCC12C` (stereo not drawn) here?
**A.** The growth inhibition was -2%.

**Q.** With `CC(Br)C(=O)c1ccc2cc(Cl)c3ccccc3c2c1` (stereo not drawn) as the compound, how does the growth inhibition read?
**A.** Its growth inhibition is 5%.

**Q.** With `N#CSc1ccc2nc(NCO)sc2c1` as the compound, how does the growth inhibition read?
**A.** The growth inhibition was 7%.

**Q.** Which growth inhibition does the source give for `c1ccc2c3[nH]c(c2c1)=Nc1ccc(cc1)-c1nc2ccc(cc2o1)N=c1[nH]c(c2ccccc12)=Nc1ccc2nc(oc2c1)-c1ccc(cc1)N=3` here?
**A.** Its growth inhibition is 18%.

**Q.** With `CCOc1ccc2nc(NC(=O)c3c/c(=N\NC(=O)C[N+](C)(C)C)c4ccc(O)cc4o3)sc2c1` as the compound, how does the growth inhibition read?
**A.** The growth inhibition was 28%.

**Q.** For `C[C@@H]1CC=C[C@@H](NC(=O)OCc2ccccc2)[C@H]1C=O`, which growth inhibition is on record?
**A.** The growth inhibition was -5%.

**Q.** For `O=C(/C=C/c1cccc([N+](=O)[O-])c1)CCl`, which growth inhibition is on record?
**A.** Its growth inhibition is -20%.

**Q.** Which growth inhibition does the source give for `CCC[CH2][Sn]([CH2]CCC)([O]C(=O)c1cccc(F)c1F)[O]C(=O)c1cccc(F)c1F` here?
**A.** The growth inhibition was 62%.

**Q.** Which growth inhibition does the source give for `O=C(O)CCC(=O)NNc1ccccc1` here?
**A.** Its growth inhibition is -1%.

Same assay, conditions: S. cerevisiae mec2-1 strain, at 50.0 µM (retest, dose inferred, filed as 5.0), stronger effect = higher value

**Q.** With `O=C1C(N=Nc2ccccc2)=C(O)C2C3C=CC(C3)C12` (stereo not drawn) as the compound, how does the growth inhibition read?
**A.** The growth inhibition was 98% (active).

**Q.** For `CC1CCCC(C(O)(C(=O)O)C2CCCC(C)C2)C1` (stereo not drawn), which growth inhibition is on record?
**A.** The growth inhibition was 81% (active).

**Q.** With `Cc1c(Cl)ccc2c1NC(=O)C2(O)CC(=O)c1ccc(Cl)cc1` (stereo not drawn) as the compound, how does the growth inhibition read?
**A.** The growth inhibition was 99% (active).

**Q.** With `Cc1cc2c(=O)[nH]c(N)nc2nc1C` as the compound, how does the growth inhibition read?
**A.** Its growth inhibition is -15%.

**Q.** With `C=C1C(=O)O[C@@H]2C[C@@]3(C)CCC[C@H](C)C3=C[C@H]12` as the compound, how does the growth inhibition read?
**A.** The growth inhibition was 98% (active).

**Q.** Which growth inhibition does the source give for `CCC(=NCCCCCCN=C(CC)c1cc(C)cc([N+](=O)[O-])c1O)c1cc(C)cc([N+](=O)[O-])c1O.[Fe]` here?
**A.** Its growth inhibition is 79% (active).

**Q.** With `CCCCN(CCCC)CC(O)c1cc(-c2ccc(Cl)cc2)nc2c(Cl)cccc12` (stereo not drawn) as the compound, how does the growth inhibition read?
**A.** Its growth inhibition is 1%.

**Q.** For `COc1ccc2c(c1)CC/C(=C\c1ccc(OCCN(C)C)cc1)C2=O`, which growth inhibition is on record?
**A.** Its growth inhibition is 15%.

**Q.** Which growth inhibition does the source give for `CCOC(=O)c1cc2c(nc1NCc1ccc(OC)c(OC)c1)/C(=C/c1ccccc1)CCCC2` here?
**A.** The growth inhibition was 93% (active).

**Q.** Which growth inhibition does the source give for `CSCS(=O)C[C@H](CO)NC(=O)/C=C/c1c(C)[nH]c(=O)[nH]c1=O` (stereo partly drawn) here?
**A.** Its growth inhibition is 86% (active).

**Q.** For `CCOC(=O)c1c(N)sc2c1CCCCC2`, which growth inhibition is on record?
**A.** The growth inhibition was -25%.

**Q.** Which growth inhibition does the source give for `Cc1cc(N)c(C)c2c1[nH]c1ccc(Br)cc12` here?
**A.** Its growth inhibition is 89% (active).

**Q.** With `N=C(N)Sc1ccc([N+](=O)[O-])cc1Cl` as the compound, how does the growth inhibition read?
**A.** The growth inhibition was 96% (active).

**Q.** Which growth inhibition does the source give for `COc1c(OC)c(C2(O)C(=O)N(C)c3ccccc32)c(OC)c(OC)c1C1(O)C(=O)N(C)c2ccccc21` (stereo not drawn) here?
**A.** Its growth inhibition is 12%.

**Q.** With `Fc1cccc(NC(=S)SCc2ccc(Cl)cc2)c1` as the compound, how does the growth inhibition read?
**A.** The growth inhibition was 98% (active).

**Q.** For `Cc1ccc(/C=N/NS(=O)(=O)c2ccccc2)c(C)c1`, which growth inhibition is on record?
**A.** Its growth inhibition is 1%.

**Q.** Which growth inhibition does the source give for `CCCCCCCCCCCCNC(=O)C[n+]1cccc(C(=O)N(C)C)c1` here?
**A.** Its growth inhibition is -13%.

**Q.** Which growth inhibition does the source give for `CN(C)C(=S)/N=c1\ss/c(=N\S(=O)(=O)c2ccccc2)n1-c1ccccc1` here?
**A.** Its growth inhibition is -13%.

**Q.** With `O=C(NCCCl)Nc1c2ccccc2nc2ccccc12` as the compound, how does the growth inhibition read?
**A.** Its growth inhibition is 39%.

**Q.** Which growth inhibition does the source give for `COc1ccccc1NC(=O)/C(=C/c1ccccc1)C(C)=O` here?
**A.** The growth inhibition was -2%.

**Q.** With `Oc1[nH]c2ccccc2c1N=NC(=S)NCc1ccccn1` as the compound, how does the growth inhibition read?
**A.** Its growth inhibition is 99% (active).

**Q.** For `c1cc2c(cc1CCCCCCCCCCc1ccc3c(c1)CCC3)CCC2`, which growth inhibition is on record?
**A.** The growth inhibition was -8%.

**Q.** Which growth inhibition does the source give for `C=Cc1ccccc1C1(O)C=CC(OC)(OC)C=C1` here?
**A.** Its growth inhibition is 16%.

**Q.** With `CN(C)CC1CCc2c(ccc3ccccc23)C1=O` (stereo not drawn) as the compound, how does the growth inhibition read?
**A.** The growth inhibition was 28%.

**Q.** For `CCCCC(C)(C)OC(=O)Nc1ccc(Br)cc1`, which growth inhibition is on record?
**A.** Its growth inhibition is 94% (active).

**Q.** For `O=C(Nc1ccc(F)c(Cl)c1)Oc1ccc(Br)cc1Br`, which growth inhibition is on record?
**A.** The growth inhibition was 50%.

**Q.** Which growth inhibition does the source give for `CCO/C=C1\N=C(C(O)(c2ccc(Cl)cc2)c2ccc(Cl)cc2)OC1=O` here?
**A.** Its growth inhibition is 16%.

**Q.** With `O=C1c2ccccc2C(O)(c2ccccc2)c2c(Cl)cccc21` (stereo not drawn) as the compound, how does the growth inhibition read?
**A.** Its growth inhibition is 26%.

**Q.** With `Nc1ccccc1-c1nc2c(ccc3ccccc32)[nH]1` as the compound, how does the growth inhibition read?
**A.** The growth inhibition was -10%.

**Q.** With `CCCCCCCCCCCCCCNCCN` as the compound, how does the growth inhibition read?
**A.** The growth inhibition was 33%.

**Q.** With `CC(C)CCCC(C)C1CCC2C3CC=C4OC(=O)CCC4(C)C3CCC12C` (stereo not drawn) as the compound, how does the growth inhibition read?
**A.** Its growth inhibition is 85% (active).

**Q.** Which growth inhibition does the source give for `CC(Br)C(=O)c1ccc2cc(Cl)c3ccccc3c2c1` (stereo not drawn) here?
**A.** Its growth inhibition is 99% (active).

**Q.** With `N#CSc1ccc2nc(NCO)sc2c1` as the compound, how does the growth inhibition read?
**A.** The growth inhibition was 97% (active).

**Q.** For `c1ccc2c3[nH]c(c2c1)=Nc1ccc(cc1)-c1nc2ccc(cc2o1)N=c1[nH]c(c2ccccc12)=Nc1ccc2nc(oc2c1)-c1ccc(cc1)N=3`, which growth inhibition is on record?
**A.** The growth inhibition was 93% (active).

**Q.** Which growth inhibition does the source give for `CCOc1ccc2nc(NC(=O)c3c/c(=N\NC(=O)C[N+](C)(C)C)c4ccc(O)cc4o3)sc2c1` here?
**A.** The growth inhibition was 53%.

**Q.** With `C[C@@H]1CC=C[C@@H](NC(=O)OCc2ccccc2)[C@H]1C=O` as the compound, how does the growth inhibition read?
**A.** The growth inhibition was -2%.

**Q.** Which growth inhibition does the source give for `O=C(/C=C/c1cccc([N+](=O)[O-])c1)CCl` here?
**A.** Its growth inhibition is 99% (active).

**Q.** For `CCC[CH2][Sn]([CH2]CCC)([O]C(=O)c1cccc(F)c1F)[O]C(=O)c1cccc(F)c1F`, which growth inhibition is on record?
**A.** The growth inhibition was 62%.

**Q.** For `O=C(O)CCC(=O)NNc1ccccc1`, which growth inhibition is on record?
**A.** The growth inhibition was 66%.
